# According to PubChem BioAssay (EPA / NIEHS):
# Records with an inconclusive call do not appear. Activity calls are given as the source filed them. Rule for the calls: active = hit-call score of the fitted dose curve at least 0.9, where 1 is the maximum; inconclusive = response in the unintended direction; inactive = score below 0.9.
# Tests used:
# [1] = test system: zebrafish Estrogen Receptor (ESR2A), gene 317734; experiment: ATG_zfER2a_XSP1: Attagene TRANS-FACTORIAL Multi-Species (XSP1) HepG2 Assay for zebrafish Estrogen Receptor (ESR2A) (AID 2283778)
# Outline: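 Gain-of-signal reporter transcription readout from GAL4-UAS units in transiently transfected HepG2 cells, 24 h exposure, 3 nM 6-alpha-fluorotestosterone co-present. Detection by RT-PCR with capillary electrophoresis fluorescence.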
# [2] = molecular target: chicken Estrogen Receptor (ESR1), ESR1 (gene 396099) (UniProt P06212); experiment: ATG_chERa_XSP1: Attagene TRANS-FACTORIAL Multi-Species (XSP1) HepG2 Assay for chicken Estrogen Receptor (ESR1) (AID 2283779)
# Sequence of chicken Estrogen Receptor (ESR1), ESR1 (gene 396099) (P06212 whole entry, looked up, the tested form may be a part): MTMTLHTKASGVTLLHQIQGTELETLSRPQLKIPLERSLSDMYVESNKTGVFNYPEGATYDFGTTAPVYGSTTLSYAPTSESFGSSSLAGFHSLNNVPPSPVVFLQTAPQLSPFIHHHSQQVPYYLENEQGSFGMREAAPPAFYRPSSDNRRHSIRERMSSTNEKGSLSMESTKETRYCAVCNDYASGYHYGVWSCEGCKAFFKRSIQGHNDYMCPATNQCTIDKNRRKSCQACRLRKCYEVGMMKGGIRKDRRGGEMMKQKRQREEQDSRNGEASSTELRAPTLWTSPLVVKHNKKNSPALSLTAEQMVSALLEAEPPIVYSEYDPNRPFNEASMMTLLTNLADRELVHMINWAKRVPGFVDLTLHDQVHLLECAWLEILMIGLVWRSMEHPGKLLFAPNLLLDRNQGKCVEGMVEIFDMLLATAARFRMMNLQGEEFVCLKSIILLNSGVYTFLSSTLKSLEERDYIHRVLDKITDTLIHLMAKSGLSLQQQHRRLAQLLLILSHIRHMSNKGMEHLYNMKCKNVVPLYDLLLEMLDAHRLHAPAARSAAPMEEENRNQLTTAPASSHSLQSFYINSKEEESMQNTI
# Outline: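 Gain-of-signal reporter transcription, relative to DMSO, was scored in transiently transfected HepG2 cells after a 24 h dose. Fluorescence intensity of amplified, digested reporter cDNA fragments served as the endpoint.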
# [3] = molecular target: Estrogen receptor (Homo sapiens) (UniProt P03372); experiment: ATG_hERa_XSP1: Attagene TRANS-FACTORIAL Multi-Species (XSP1) HepG2 Assay for human Estrogen Receptor (ESR1) (AID 2283780)
# Sequence of Estrogen receptor (Homo sapiens) (P03372 whole entry, looked up, the tested form may be a part): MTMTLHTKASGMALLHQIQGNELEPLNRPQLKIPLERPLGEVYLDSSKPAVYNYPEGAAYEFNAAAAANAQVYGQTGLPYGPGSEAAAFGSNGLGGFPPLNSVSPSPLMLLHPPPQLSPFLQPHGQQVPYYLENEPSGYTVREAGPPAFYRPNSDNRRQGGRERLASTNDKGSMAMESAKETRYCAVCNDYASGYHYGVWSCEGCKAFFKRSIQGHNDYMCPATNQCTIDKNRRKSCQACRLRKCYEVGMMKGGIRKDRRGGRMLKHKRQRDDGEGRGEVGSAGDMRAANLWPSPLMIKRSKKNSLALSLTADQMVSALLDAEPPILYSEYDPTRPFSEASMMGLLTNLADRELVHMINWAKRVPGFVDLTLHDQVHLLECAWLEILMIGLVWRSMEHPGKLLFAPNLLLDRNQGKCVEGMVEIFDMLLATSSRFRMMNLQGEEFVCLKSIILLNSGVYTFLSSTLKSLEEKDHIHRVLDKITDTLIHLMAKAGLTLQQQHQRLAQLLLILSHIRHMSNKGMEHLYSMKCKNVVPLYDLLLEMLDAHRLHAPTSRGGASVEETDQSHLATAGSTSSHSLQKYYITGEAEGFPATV
# Outline: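 Reporter transcripts from multiplexed GAL4-UAS units driven by NR-Gal4 chimeras in transiently transfected HepG2 were measured by RT-PCR with capillary electrophoresis 24 h post-dose, with 3 nM 6-alpha-fluorotestosterone present; gain-of-signal relative to DMSO.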
# [4] = test system: turtle Estrogen Receptor (ESR1), gene 101933533; experiment: ATG_trERa_XSP1: Attagene TRANS-FACTORIAL Multi-Species (XSP1) HepG2 Assay for turtle Estrogen Receptor (ESR1) (AID 2283781)
# Outline: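 Cell-based chimeric NR-Gal4 transactivation; HepG2; 24 h dosing; mRNA reporter detected by RT-PCR and capillary electrophoresis fluorescence.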
# [5] = molecular target: Estrogen receptor beta (Homo sapiens) (UniProt Q92731); experiment: ATG_hERb_XSP1: Attagene TRANS-FACTORIAL Multi-Species (XSP1) HepG2 Assay for human Estrogen Receptor (ESR2) (AID 2283788)
# Sequence of Estrogen receptor beta (Homo sapiens) (Q92731 whole entry, looked up, the tested form may be a part): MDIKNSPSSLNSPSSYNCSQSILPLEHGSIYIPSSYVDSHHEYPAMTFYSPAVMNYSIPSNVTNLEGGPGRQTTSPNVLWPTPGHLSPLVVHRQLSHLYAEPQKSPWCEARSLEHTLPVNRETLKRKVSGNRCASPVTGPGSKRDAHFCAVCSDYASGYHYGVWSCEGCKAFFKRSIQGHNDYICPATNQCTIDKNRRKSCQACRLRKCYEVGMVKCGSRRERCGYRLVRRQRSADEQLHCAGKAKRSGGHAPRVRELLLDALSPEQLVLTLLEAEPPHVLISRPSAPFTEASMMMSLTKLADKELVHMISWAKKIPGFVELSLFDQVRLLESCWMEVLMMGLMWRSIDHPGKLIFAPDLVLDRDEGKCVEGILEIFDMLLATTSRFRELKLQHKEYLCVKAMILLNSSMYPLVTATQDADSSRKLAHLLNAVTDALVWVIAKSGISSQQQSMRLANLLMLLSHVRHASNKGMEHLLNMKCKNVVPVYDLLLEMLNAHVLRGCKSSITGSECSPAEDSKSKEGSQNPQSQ
# Outline: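 Multiplexed trans-activation in transfected HepG2: ERβ-Gal4 reporter transcripts after 24 h treatment, detected by RT-PCR plus capillary electrophoresis.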
# [6] = ATG_M_06_XSP1: Attagene TRANS-FACTORIAL Multi-Species (XSP1) HepG2 Assay for M06 Transcription Factor (Internal Marker) (AID 2283790)
# Outline: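 This background-control readout tracks M06 reporter mRNA, measured by RT-PCR and capillary electrophoresis. HepG2 cells transiently carrying the GAL4-UAS reporter panel were dosed for 24 h with 3 nM 6-alpha-fluorotestosterone added for partial AR stimulation; increases were scored relative to DMSO.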
# [7] = ATG_M_61_XSP1: Attagene TRANS-FACTORIAL Multi-Species (XSP1) HepG2 Assay for M61 Transcription Factor (Internal Marker) (AID 2283797)
# Outline: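 Background-control readout: reporter transcripts measured by RT-PCR and capillary electrophoresis 24 h after dosing transiently transfected HepG2 multi-reporter cells, with 3 nM 6-alpha-fluorotestosterone present. Fitted in the positive direction relative to DMSO.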
# [8] = molecular target: human Thyroid hormone Receptor beta (TRb), THRB (gene 7068) (UniProt P10828); experiment: ATG_hTRb_XSP1: Attagene TRANS-FACTORIAL Multi-Species (XSP1) HepG2 Assay for human Thyroid hormone Receptor beta (TRb) (AID 2283808)
# Sequence of human Thyroid hormone Receptor beta (TRb), THRB (gene 7068) (P10828 whole entry, looked up, the tested form may be a part): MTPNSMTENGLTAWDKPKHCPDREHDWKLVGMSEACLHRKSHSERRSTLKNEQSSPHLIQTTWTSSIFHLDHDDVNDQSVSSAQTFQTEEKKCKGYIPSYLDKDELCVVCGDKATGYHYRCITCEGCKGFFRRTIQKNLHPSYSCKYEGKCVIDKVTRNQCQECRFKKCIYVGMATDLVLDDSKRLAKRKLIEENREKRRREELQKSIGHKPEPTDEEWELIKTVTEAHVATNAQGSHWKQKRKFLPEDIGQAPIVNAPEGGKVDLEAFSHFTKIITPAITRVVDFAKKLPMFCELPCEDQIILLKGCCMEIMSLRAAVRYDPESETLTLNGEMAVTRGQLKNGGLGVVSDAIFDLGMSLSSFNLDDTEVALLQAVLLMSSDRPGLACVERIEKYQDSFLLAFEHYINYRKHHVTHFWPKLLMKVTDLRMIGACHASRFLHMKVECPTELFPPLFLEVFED
# Outline: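 Readout is reporter mRNA induction measured by RT-PCR, fluorescent labelling and capillary electrophoresis, fitted upward relative to DMSO. Transiently transfected human HepG2 cells expressing NR-Gal4 chimeras were dosed for 24 h, medium containing 3 nM 6-alpha-fluorotestosterone.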
# [9] = ATG_XTT_Cytotoxicity_XSP1: Cytotoxicity Assessment in the Attagene TRANS-FACTORIAL Multi-Species (XSP1) HepG2 Assay (AID 2283810)
# Outline: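 XTT viability readout taken at 24 hours post-dosing in HepG2 liver cells co-treated with 3 nM 6-alpha-fluorotestosterone. Signal loss relative to DMSO controls reflects cytotoxicity.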
# [10] = ATG_M_06_XSP2: Attagene TRANS-FACTORIAL Multi-Species (XSP2) HepG2 Assay for M06 Transcription Factor (Internal Marker) (AID 2283811);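 note: hits are increases in signal above the DMSO baseline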
# Outline: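 Cells of the human liver line HepG2 carried transfected reporter transcription units and were treated for 24 h. Induced reporter transcripts were detected by fluorescence after RT-PCR and capillary electrophoresis, with activity fitted in the gain direction against DMSO.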
# [11] = ACEA_ER_AUC_viability: ACEA Biosciences xCELLigence Real-Time Cell Analysis on Estrogen Receptor Agonism for Viability (AID 2283782);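 note: hit means loss of impedance signal meaning reduced cell growth or viability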
# Outline: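 Continuous-exposure impedance cell analysis uses T-47D cells in charcoal-stripped serum, eight 1:4 dilutions topping at 100 uM final, biological duplicate. Area under the growth curve at 80 h is fitted against DMSO baseline.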
# AR (gene 367) = AR (gene 367) (UniProt P10275); experiment: ACEA_AR_agonist_80hr: ACEA Biosciences xCELLigence Real-Time Cell Analysis on Androgen Receptor Agonism for Proliferation (AID 2283783);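 note: hits increase impedance growth signal above DMSO baseline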
# Sequence of AR (gene 367) (P10275 whole entry, looked up): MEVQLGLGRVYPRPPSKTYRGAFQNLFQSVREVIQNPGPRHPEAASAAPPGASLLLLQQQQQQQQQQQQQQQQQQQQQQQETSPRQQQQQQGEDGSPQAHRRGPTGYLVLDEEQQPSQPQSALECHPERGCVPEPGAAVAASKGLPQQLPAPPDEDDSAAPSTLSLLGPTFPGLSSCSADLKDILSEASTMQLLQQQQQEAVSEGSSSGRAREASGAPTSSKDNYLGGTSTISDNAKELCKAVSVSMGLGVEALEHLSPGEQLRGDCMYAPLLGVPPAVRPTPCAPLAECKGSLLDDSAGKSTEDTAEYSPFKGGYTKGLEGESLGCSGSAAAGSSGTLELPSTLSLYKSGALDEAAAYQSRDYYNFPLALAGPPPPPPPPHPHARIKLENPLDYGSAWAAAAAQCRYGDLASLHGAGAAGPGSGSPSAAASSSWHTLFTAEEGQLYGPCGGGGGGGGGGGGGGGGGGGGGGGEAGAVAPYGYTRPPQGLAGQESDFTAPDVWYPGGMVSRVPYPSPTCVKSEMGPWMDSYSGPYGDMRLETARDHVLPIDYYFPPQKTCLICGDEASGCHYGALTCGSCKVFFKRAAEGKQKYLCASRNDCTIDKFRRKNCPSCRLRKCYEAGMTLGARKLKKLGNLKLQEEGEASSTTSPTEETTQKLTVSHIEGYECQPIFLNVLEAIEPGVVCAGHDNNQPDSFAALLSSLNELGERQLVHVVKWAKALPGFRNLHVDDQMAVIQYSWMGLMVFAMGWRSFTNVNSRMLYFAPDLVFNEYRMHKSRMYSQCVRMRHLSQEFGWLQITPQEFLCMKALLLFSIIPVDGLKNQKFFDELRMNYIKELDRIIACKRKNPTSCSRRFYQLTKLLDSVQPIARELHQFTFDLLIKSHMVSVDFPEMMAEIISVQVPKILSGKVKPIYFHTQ
# Outline: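 Real-time cell-growth kinetics were recorded by electrode impedance in 22Rv1 cells exposed to test chemicals up to 100 uM final; the 80 h timepoint served as the readout, fitted upward relative to DMSO controls, in biological duplicate.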
smiles,measurement,setting,value
CN(CCOc1ccc(CC2SC(=O)NC2=O)cc1)c1ccccn1 (configuration not stated),outcome,[1],inactive
same,AC50,[2],0.0353 µM (active)
same,outcome,[3],inactive
same,AC50,[4],0.0372 µM (active)
same,outcome,[5],inactive
same,outcome,[6],inactive
same,outcome,[7],inactive
same,outcome,[8],inactive
same,outcome,[9],inactive
same,outcome,[10],inactive
CCCCCCOC(=O)CC,AC50,[11],23.9 µM (active)
CC(C)=CCCC(C)=CCCC(C)=CCO,AC50,[11],84.2 µM (active)
CSc1nc(NC2CC2)nc(NC(C)(C)C)n1,outcome,[11],inactive
CCCC1CCC(=O)O1 (configuration not stated),outcome,[11],inactive
CC(C)(N)CO,outcome,[11],inactive
CC(C)=CCC[C@](C)(O)[C@@H]1CC=C(C)CC1,AC50,[11],84.5 µM (active)
CC(=O)/C=C/C1=C(C)CCCC1(C)C,AC50,[11],9.92 µM (active)
Cc1ccc(O)c(C(C)(C)C)c1,AC50,[11],26.2 µM (active)
CC(=O)C=CC1=C(C)CCCC1(C)C,outcome,[11],inactive
Cc1ccc(C(C)C)cc1O,outcome,[11],inactive
CCCCCCCCC,outcome,[11],inactive
CCCC(=O)OCCC(C)CCC=C(C)C (configuration not stated),AC50,[11],77.8 µM (active)
COC(=O)c1ccc(C)cc1,outcome,[11],inactive
O=c1[nH]nnc2ccccc12,outcome,[11],inactive
O=C(Cl)c1cccc(C(=O)Cl)c1,outcome,[11],inactive
CCCCC(CC)COC(=O)/C=C\C(=O)OCC(CC)CCCC (configuration not stated),AC50,[11],27.4 µM (active)
CC(=O)OCC=Cc1ccccc1,outcome,[11],inactive
C=CC(C)(O)CCC=C(C)CCC=C(C)C (configuration not stated),AC50,[11],67.1 µM (active)
CCC(O)CO (configuration not stated),AC50,[11],26 µM (active)
CC1COc2ccccc2N1C(=O)C(Cl)Cl (configuration not stated),AC50,[11],4.69 µM (active)
CN(C)CCCN,outcome,[11],inactive
COc1ccc(NC(=O)CC(C)=O)cc1,outcome,[11],inactive
CC(=O)OCc1ccc2c(c1)OCO2,outcome,[11],inactive
Nc1cc([N+](=O)[O-])ccc1Cl,AC50,[11],76.3 µM (active)
COc1cccc(OC)c1,outcome,[11],inactive
CCCC(=O)c1cc(O)c(O)cc1O,outcome,[11],inactive
CC(CCO)CCCC(C)(C)O (configuration not stated),AC50,[11],50.5 µM (active)
C=CCOc1nc(OCC=C)nc(OCC=C)n1,outcome,[11],inactive
Nc1cccc(S(=O)(=O)c2cccc(N)c2)c1,outcome,[11],inactive
Cc1ccc(S)cc1,outcome,[11],inactive
CCCCCCC#CC(=O)OC,outcome,[11],inactive
CC(C)=CCC/C(C)=C/COC=O,outcome,[11],inactive
CC(C)(COC(=O)c1ccccc1)COC(=O)c1ccccc1,AC50,[11],72.8 µM (active)
C=C(C)C(=O)O[C@H]1C[C@@H]2CC[C@@]1(C)C2(C)C,outcome,[11],inactive
CCCOCC(C)O (configuration not stated),outcome,[11],inactive
same,outcome,AR (gene 367),inactive
O=P(c1ccccc1)(c1ccccc1)c1ccccc1,outcome,[11],inactive
